Growth data for 15 compounds are collected here from PubChem BioAssay (NCI).

Compounds without any hit were thinned out: in the full panel of roughly 83,000, 20% have a hit.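 A percent growth of 40 corresponds to 60% growth inhibition; 0 means no net growth; -100 means all cells died. Active threshold: below 10.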 Unmarked numbers belong to inactive results. Activity calls are given as the source filed them.

Some test systems named below: T-47D breast; BT-549 breast; MDA-MB-435 melanoma; SW-620 colon; MCF7 breast; KM12 colon; HCT-116 colon; HCC-2998 colon.
What all share (assay): NCI-60 one-dose screen, 48 h (100 = growth as untreated, 0 = no growth, -100 = all killed)
What all share (conditions): 10 µM

On to `Cc1cc(C)nc(NS(=O)(=O)c2ccc(Nc3nc4nc(NCc5ccccc5)nc(-c5ccc(O)cc5)c4c(=O)[nH]3)cc2)n1`, for which the growth is 25.1% with T-47D breast; 34% in the assay on BT-549 breast; 32.1% in the assay with MDA-MB-435 melanoma; 11.2% in the assay on SW-620 colon; 16.1% with MCF7 breast; 29.6% in the assay on KM12 colon.

Regarding `CCOC(=O)c1cc(C(=O)c2cc(OC)cc(OC)c2)n2ncc3ccccc3c12`, the growth was 12.8% in the assay with T-47D breast; 27.3% in the assay with BT-549 breast; 4.07% (active) with MDA-MB-435 melanoma; 8.21% (active) with SW-620 colon; 15.9% with MCF7 breast; 4.23% (active) in the assay on HCT-116 colon. In the assay on KM12 colon, the growth was 25.9%.

On to `COc1ccc([C@H]2[C@H](C(=O)Nc3cccnc3)c3ccccc3C(=O)N2c2ccccc2)cc1`, for which the growth in the assay on T-47D breast is 74%; with BT-549 breast, 90.5%; in the assay with MDA-MB-435 melanoma, 99.1%; with SW-620 colon it was 91.4%; in the assay with MCF7 breast it was 95.7%; with HCT-116 colon it was 49.4%. Further, in the assay with KM12 colon, the growth is 60.7%.

For the compound `O=C(O)c1cn(C2CC2)c2cc(N3CCN(C(=O)c4cc(-c5ccc(Cl)cc5)nc5ccccc45)CC3)c(F)cc2c1=O`, the growth in the assay with T-47D breast is 86.7%; in the assay with BT-549 breast, 83.5%; in the assay with MDA-MB-435 melanoma, 95.6%; with SW-620 colon, 97.5%; in the assay on MCF7 breast it was 89.7%; with HCT-116 colon it was 84.3%. For the same compound, the growth with KM12 colon is 102%.

Regarding `COc1ccc(-c2nn(-c3cccc(Cl)c3)cc2C=C(C#N)C#N)cc1`, the growth is 21.1% in the assay on T-47D breast; -34.8% (active) with BT-549 breast; -68.5% (active) in the assay with MDA-MB-435 melanoma; -2.25% (active) in the assay on SW-620 colon; -11.6% (active) in the assay with MCF7 breast; -40.9% (active) in the assay with HCT-116 colon. Besides, the growth in the assay with KM12 colon is 4.48% (active).

As for `COc1ccc(C(=O)c2ccccc2CN2C(=O)c3ccccc3C2=O)cc1`, the growth was 90.6% with T-47D breast; 112% with BT-549 breast; 108% in the assay with MDA-MB-435 melanoma; 99% in the assay with SW-620 colon; 102% with MCF7 breast; 101% in the assay on HCT-116 colon. Also, the growth in the assay with KM12 colon was 107%.

Take `COc1cc2c(cc1NC(=O)C(Cl)Cl)-c1ccc(NC(=O)C(Cl)Cl)cc1C2`: the growth with T-47D breast is 3.05% (active); in the assay on BT-549 breast, 69.3%; in the assay on MDA-MB-435 melanoma, -57.7% (active); in the assay with SW-620 colon it was -11.6% (active); in the assay with MCF7 breast, -3.08% (active); with HCT-116 colon, -61% (active). Further, the growth in the assay on KM12 colon is -65.5% (active).

For `CC(C)CCN(CCC(C)C)CC(=O)Nc1ccc(S(=O)(=O)c2ccc(NC(=O)CN(CCC(C)C)CCC(C)C)cc2)cc1`, the growth in the assay on T-47D breast is 52.7%; in the assay with BT-549 breast, 42.2%; in the assay on MDA-MB-435 melanoma it was 65.7%; in the assay with SW-620 colon, -1.98% (active); in the assay with MCF7 breast it was 15.3%; in the assay on HCT-116 colon it was -54.2% (active). Further, in the assay on KM12 colon, the growth was 54.5%.

With `COC(=O)c1cc2oc(/C=C3/SC(=S)N(N)C3=O)cc2n1Cc1ccccc1`, the growth in the assay with T-47D breast is 75.6%; in the assay on BT-549 breast, 36.5%; in the assay with MDA-MB-435 melanoma, 19.2%; in the assay with SW-620 colon, -43.3% (active); in the assay with MCF7 breast, 21%; with HCC-2998 colon, 80.2%. Moreover, in the assay with KM12 colon, the growth was 58.9%.

For the compound `COc1ccc(-c2csc(NC(=O)c3ccc(Cc4n[nH]c(=O)c5cccnc45)cc3)n2)cc1`, the growth in the assay on T-47D breast was 68.8%; in the assay with BT-549 breast, -17.8% (active); in the assay with MDA-MB-435 melanoma, 98.8%; in the assay on SW-620 colon, 95.2%; in the assay with MCF7 breast it was 77.4%; with HCT-116 colon, 91.9%. For the same compound, the growth in the assay with KM12 colon was 98.5%.

On to `O=c1c(Br)ccc(Br)cc1Br`, for which the growth in the assay with T-47D breast was -44.1% (active); in the assay with BT-549 breast, 98.4%; in the assay with MDA-MB-435 melanoma, -40.1% (active); in the assay with SW-620 colon it was -46.5% (active); in the assay with MCF7 breast it was -22.6% (active); in the assay with HCT-116 colon, -88.1% (active). In addition, the growth in the assay on KM12 colon is -47% (active).

With `C#C[C@]1(O)CCC2C3CCc4cc(OC5CCCC5)ccc4C3CC[C@@]21C` (some centres undefined), the growth with T-47D breast was 84%; in the assay with BT-549 breast, 105%; in the assay with MDA-MB-435 melanoma, 94.8%; in the assay on SW-620 colon, 53.4%; in the assay on MCF7 breast, 74.3%; in the assay with HCT-116 colon it was 68.6%. Further, the growth with KM12 colon was 34.1%.

Turning to `Cc1ccc2nc(Cl)c(-c3nc4ccccc4o3)cc2c1`, the growth was 83.9% in the assay with T-47D breast; 88.5% in the assay on BT-549 breast; 99.8% in the assay on MDA-MB-435 melanoma; 103% in the assay on SW-620 colon; 92.4% in the assay on MCF7 breast; 97.3% in the assay on HCT-116 colon. For the same compound, the growth in the assay on KM12 colon was 89.5%.

Regarding `O=c1oc2c(cc1-c1ccc(F)cc1)C(O)Oc1ccccc1-2` (centres undefined), the growth in the assay on T-47D breast was 87.4%; with BT-549 breast, 87.6%; with MDA-MB-435 melanoma, 3.53% (active); in the assay on SW-620 colon, 45.4%; in the assay with MCF7 breast, 55.2%; in the assay on HCC-2998 colon, 48.6%. In addition, the growth with KM12 colon is 45.3%.

On to `COc1cc(-c2nn(-c3cccc(NC(=O)CCN4CCN(Cc5ccccc5)CC4)c3)cc2-c2ccncc2)ccc1Cl`, for which the growth was 29.7% with T-47D breast; 42.7% in the assay with BT-549 breast; -38.3% (active) in the assay on MDA-MB-435 melanoma; 2.77% (active) in the assay on SW-620 colon; 0.805% (active) with MCF7 breast; 1.3% (active) in the assay with HCT-116 colon. The growth with KM12 colon is 9.7% (active).
